From PubChem BioAssay (EPA / NIEHS)
Some compounds were tested as several samples or in several runs, with calls that do not always agree. The source made the active and inactive calls. How the source made its calls: active means hit-call score of the fitted dose curve at least 0.9, where 1 is the maximum; inactive means score below 0.9.

Columns and labels:
Conditions in all cases: mRNA level, 48 h; actives raise or lower the signal
[1] = read-out: Hypoxia-inducible factor 1-alpha (Homo sapiens) (UniProt Q16665); experiment: LTEA_HepaRG_HIF1A: Life Technologies and Expression Analysis (LTEA) Assay for Hypoxia-inducible factor 1 (HIF1A) Trancription factor using HepaRG (AID 2283503)
Summary of the method: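 HepaRG, 48 h exposure, 8-pt half-log series from 100 uM, 0.5% DMSO vehicle, duplicates. Readout: HIF1A transcript by qRT-PCR (Fluidigm array), housekeeping-normalised. Bidirectional curve fit vs DMSO baseline.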

[2] = read-out: 3-Hydroxy-3-Methylglutaryl-CoA Synthase 2 (HMGCS2), HMGCS2 (gene 3158); experiment: LTEA_HepaRG_HMGCS2: Life Technologies and Expression Analysis (LTEA) Assay for 3-Hydroxy-3-Methylglutaryl-CoA Synthase 2 (HMGCS2) using HepaRG (AID 2283504)
Summary of the method: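 HepaRG, plated 48 h then switched to serum-free induction media; cmpd 8-pt, max 100 uM, 1/2-log, 0.5% DMSO, n=2, 48 h. HMGCS2 mRNA by Fluidigm TaqMan qRT-PCR, ACTB/GAPDH/POLR2A norm; bidirectional fit vs DMSO.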

HGF (gene 3082) = experiment: LTEA_HepaRG_HGF: Life Technologies and Expression Analysis (LTEA) Assay for Hepatocyte Growth Facto (HGF) using HepaRG (AID 2283505)
Summary of the method: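 Read-out is HGF transcript level by qRT-PCR, normalized to three housekeeping genes, fitted bidirectionally against 0.5% DMSO vehicle. Human HepaRG cells received test chemicals for 48 h at up to 100 uM.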

[3] = read-out: Insulin Like Growth Factor 1 (IGF1), IGF1 (gene 3479); experiment: LTEA_HepaRG_IGF1: Life Technologies and Expression Analysis (LTEA) Assay for Insulin Like Growth Factor 1 (IGF1) using HepaRG (AID 2283506)
Summary of the method: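 Using human HepaRG liver cells, IGF1 transcript induction or suppression is measured 48 h after dosing across eight concentrations capped at 100 uM. Values derive from bidirectional concentration-response fitting with DMSO as baseline.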

[4] = read-out: Intercellular Adhesion Molecule 1 (ICAM1), ICAM1 (gene 3383); experiment: LTEA_HepaRG_ICAM1: Life Technologies and Expression Analysis (LTEA) Assay for Intercellular Adhesion Molecule 1 (ICAM1) using HepaRG (AID 2283507)
Summary of the method: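 Readout is qRT-PCR mRNA level, normalized to three housekeeping genes and fitted bidirectionally against 0.5% DMSO vehicle. Human HepaRG cultures received compound for 48 h, top concentration 100 uM with half-log dilutions.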

[5] = read-out: Interleukin 6 (IL6), IL6 (gene 3569); experiment: LTEA_HepaRG_IL6: Life Technologies and Expression Analysis (LTEA) Assay for Interleukin 6 (IL6) using HepaRG (AID 2283509)
Summary of the method: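 Differentiated human HepaRG cells, plated 48 h then switched to serum-free induction medium, were exposed in duplicate for 48 h to eight half-log concentrations up to 100 uM in 0.5% DMSO. IL6 mRNA measured by qRT-PCR, normalized to ACTB/GAPDH/POLR2A.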

[6] = read-out: Interleukin 6 Receptor (IL6R), IL6R (gene 3570); experiment: LTEA_HepaRG_IL6R: Life Technologies and Expression Analysis (LTEA) Assay for Interleukin 6 Receptor (IL6R) using HepaRG (AID 2283510);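 on AC50: TaqMan qRT-PCR signal normalized to ACTB GAPDH and POLR2A housekeeping genes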
Summary of the method: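 Concentration-response in human liver HepaRG cells: eight concentrations from 100 uM downward by half-logs, 48 h exposure, 0.5% DMSO vehicle. IL6R mRNA change measured by qRT-PCR and fitted in both directions relative to vehicle.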

[7] = read-out: Potassium channel subfamily K member 1 (KCNK1), KCNK1 (gene 3775); experiment: LTEA_HepaRG_KCNK1: Life Technologies and Expression Analysis (LTEA) Assay for Potassium channel subfamily K member 1 (KCNK1) using HepaRG (AID 2283511)
Summary of the method: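 Differentiated human HepaRG cells in serum-free induction medium were exposed in duplicate for 48 h to 8 half-log concentrations up to 100 uM in 0.5% DMSO. KCNK1 mRNA was measured by TaqMan qRT-PCR, normalized to ACTB, GAPDH and POLR2A, and fitted bidirectionally versus DMSO.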

[8] = read-out: Keratin 19 (KRT19), KRT19 (gene 3880); experiment: LTEA_HepaRG_KRT19: Life Technologies and Expression Analysis (LTEA) Assay for Keratin 19 (KRT19) using HepaRG (AID 2283512)
Summary of the method: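 KRT19 transcript levels, measured by Fluidigm qRT-PCR against three housekeeping genes, are fitted for gain or loss of signal relative to DMSO. Human HepaRG cells receive test chemicals (top 100 uM, half-log steps, 0.5% DMSO) for 48 hours.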

[9] = read-out: JUN Transcription Factor, JUN (gene 3725); experiment: LTEA_HepaRG_JUN: Life Technologies and Expression Analysis (LTEA) Assay for JUN Transcription Factor using HepaRG (AID 2283513)
Summary of the method: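 Human HepaRG liver cells receive test chemicals in 0.5% DMSO for 48 h across an eight-point range topping at 100 uM. Expression changes in JUN are scored in both directions against the DMSO vehicle.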

[10] = read-out: Lipase C (LIPC), LIPC (gene 3990); experiment: LTEA_HepaRG_LIPC: Life Technologies and Expression Analysis (LTEA) Assay for Lipase C (LIPC) using HepaRG (AID 2283514)
Summary of the method: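 Differentiated human HepaRG cells in serum-free induction medium were exposed in duplicate for 48 h to eight concentrations (top 100 uM, half-log steps, 0.5% DMSO). LIPC mRNA was quantified by TaqMan qRT-PCR, normalized to ACTB, GAPDH and POLR2A, with bidirectional fitting versus DMSO.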

[11] = read-out: Lipoprotein lipase (LPL), LPL (gene 4023); experiment: LTEA_HepaRG_LPL: Life Technologies and Expression Analysis (LTEA) Assay for Lipoprotein lipase (LPL) using HepaRG (AID 2283515)
Summary of the method: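 Differentiated human HepaRG cells in serum-free induction medium were exposed in duplicate for 48 h to eight half-log concentrations (top 100 uM) in 0.5% DMSO. LPL mRNA was quantified by TaqMan qRT-PCR, normalized to ACTB, GAPDH and POLR2A.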

[12] = read-out: MicroRNA 122 (MIR122), gene 406906; experiment: LTEA_HepaRG_MIR122: Life Technologies and Expression Analysis (LTEA) Assay for MicroRNA 122 (MIR122) using HepaRG (AID 2283516); further: the transcript read is the microRNA miR-122
Summary of the method: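 HepaRG, 48 h exposure, 8-pt half-log from 100 uM, 0.5% DMSO; TaqMan qRT-PCR; bidirectional fit vs DMSO.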

MYC, MYC (gene 4609) = experiment: LTEA_HepaRG_MYC: Life Technologies and Expression Analysis (LTEA) Assay for MYC using HepaRG (AID 2283518)
Summary of the method: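 HepaRG, ~100,000 cells/well, collagen I; 48 h plating; serum-free induction medium; 48 h dosing, duplicate, 100 uM top, half-log, 0.5% DMSO; total RNA → qRT-PCR MYC; gain/loss fit vs DMSO.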

[13] = read-out: matrix metalloproteinase-3 (MMP3), MMP3 (gene 4314); experiment: LTEA_HepaRG_MMP3: Life Technologies and Expression Analysis (LTEA) Assay for matrix metalloproteinase-3 (MMP3) using HepaRG (AID 2283519)
Summary of the method: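 Differentiated human HepaRG cells, plated 48 h on collagen I, were exposed in duplicate for 48 h in serum-free induction medium to eight half-log concentrations up to 100 uM in 0.5% DMSO. MMP3 mRNA was quantified by TaqMan qRT-PCR, normalised to ACTB, GAPDH and POLR2A.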

[14] = read-out: Nuclear factor NF-kappa-B p105 subunit (Homo sapiens) (UniProt P19838); experiment: LTEA_HepaRG_NFKB1: Life Technologies and Expression Analysis (LTEA) Assay for Nuclear Factor Kappa B Subunit 1 (NFKB1) using HepaRG (AID 2283521);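 further: TaqMan qRT-PCR transcript normalised to ACTB GAPDH and POLR2A housekeeping genes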
Summary of the method: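 Differentiated human HepaRG cells were exposed for 48 h in serum-free induction medium to eight concentrations (top 100 uM, half-log steps, 0.5% DMSO), in duplicate. NFKB1 mRNA was measured by TaqMan qRT-PCR, normalized to ACTB/GAPDH/POLR2A, and fitted bidirectionally against DMSO.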

[15] = read-out: Protein phosphatase 2A (PPP2R4), PTPA (gene 5524); experiment: LTEA_HepaRG_PPP2R4: Life Technologies and Expression Analysis (LTEA) Assay for Protein phosphatase 2A (PPP2R4) using HepaRG (AID 2283522)
Summary of the method: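 Gene-expression endpoint in HepaRG hepatic cells: 48 h treatment across eight half-log concentrations up to 100 uM in 0.5% DMSO. PPP2R4 mRNA by qRT-PCR, normalized to three endogenous control genes.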

[16] = read-out: Paternally Expressed 10 (PEG10), PEG10 (gene 23089); experiment: LTEA_HepaRG_PEG10: Life Technologies and Expression Analysis (LTEA) Assay for Paternally Expressed 10 (PEG10) using HepaRG (AID 2283520);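 on AC50: PEG10 transcript by qRT-PCR normalised to ACTB GAPDH and POLR2A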
Summary of the method: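 Chemicals tested on HepaRG cells for 48 h, highest concentration 100 uM. PEG10 expression assessed by qRT-PCR relative to DMSO control.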

[17] = read-out: matrix metalloproteinase-10 (MMP10), MMP10 (gene 4319); experiment: LTEA_HepaRG_MMP10: Life Technologies and Expression Analysis (LTEA) Assay for matrix metalloproteinase-10 (MMP10) using HepaRG (AID 2283517)
Summary of the method: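 HepaRG, collagen I, ~100,000 cells/well; serum-free induction medium; 48 h exposure, duplicate, 8-pt half-log to 100 uM, 0.5% DMSO. Readout: TaqMan qRT-PCR, normalized to ACTB/GAPDH/POLR2A; bidirectional fit vs DMSO.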

[18] = read-out: Insulin-like growth factor-binding protein 1 (IGFBP1), IGFBP1 (gene 3484); experiment: LTEA_HepaRG_IGFBP1: Life Technologies and Expression Analysis (LTEA) Assay for Insulin-like growth factor-binding protein 1 (IGFBP1) using HepaRG (AID 2283508)
Summary of the method: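 Thawed HepaRG cells are plated for 48 h, switched to serum-free induction medium, then dosed in duplicate for another 48 h (100 uM top, half-log steps). Lysates in RLT go to qRT-PCR, and gain or loss of signal is fitted relative to vehicle.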

Measured: AC50

Nuclear factor NF-kappa-B p105 subunit (Homo sapiens), sequence (P19838 whole entry, looked up): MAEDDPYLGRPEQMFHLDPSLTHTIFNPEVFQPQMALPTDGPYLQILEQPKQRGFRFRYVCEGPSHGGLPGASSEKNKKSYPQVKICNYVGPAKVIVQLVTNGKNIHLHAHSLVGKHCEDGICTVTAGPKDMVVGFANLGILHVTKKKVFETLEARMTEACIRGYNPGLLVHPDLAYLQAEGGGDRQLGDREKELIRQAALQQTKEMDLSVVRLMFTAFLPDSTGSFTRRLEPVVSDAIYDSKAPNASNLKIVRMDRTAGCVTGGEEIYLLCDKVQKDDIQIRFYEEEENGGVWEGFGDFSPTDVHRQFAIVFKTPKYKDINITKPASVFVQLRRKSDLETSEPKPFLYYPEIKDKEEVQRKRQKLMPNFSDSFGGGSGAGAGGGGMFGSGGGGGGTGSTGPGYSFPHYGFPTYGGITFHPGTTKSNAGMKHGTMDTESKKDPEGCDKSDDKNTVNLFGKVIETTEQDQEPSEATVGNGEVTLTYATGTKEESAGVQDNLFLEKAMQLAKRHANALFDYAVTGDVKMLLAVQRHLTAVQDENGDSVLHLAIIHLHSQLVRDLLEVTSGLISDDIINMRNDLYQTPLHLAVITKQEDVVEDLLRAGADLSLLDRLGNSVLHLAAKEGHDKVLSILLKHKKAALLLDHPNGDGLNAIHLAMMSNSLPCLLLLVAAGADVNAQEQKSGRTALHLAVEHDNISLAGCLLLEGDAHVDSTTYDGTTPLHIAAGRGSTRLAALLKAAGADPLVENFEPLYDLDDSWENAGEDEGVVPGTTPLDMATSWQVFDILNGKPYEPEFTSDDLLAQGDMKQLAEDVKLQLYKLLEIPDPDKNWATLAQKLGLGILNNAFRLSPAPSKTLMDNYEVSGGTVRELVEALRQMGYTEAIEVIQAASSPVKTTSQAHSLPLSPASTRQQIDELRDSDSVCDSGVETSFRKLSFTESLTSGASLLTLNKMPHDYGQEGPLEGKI
Hypoxia-inducible factor 1-alpha (Homo sapiens), sequence (Q16665 whole entry, looked up): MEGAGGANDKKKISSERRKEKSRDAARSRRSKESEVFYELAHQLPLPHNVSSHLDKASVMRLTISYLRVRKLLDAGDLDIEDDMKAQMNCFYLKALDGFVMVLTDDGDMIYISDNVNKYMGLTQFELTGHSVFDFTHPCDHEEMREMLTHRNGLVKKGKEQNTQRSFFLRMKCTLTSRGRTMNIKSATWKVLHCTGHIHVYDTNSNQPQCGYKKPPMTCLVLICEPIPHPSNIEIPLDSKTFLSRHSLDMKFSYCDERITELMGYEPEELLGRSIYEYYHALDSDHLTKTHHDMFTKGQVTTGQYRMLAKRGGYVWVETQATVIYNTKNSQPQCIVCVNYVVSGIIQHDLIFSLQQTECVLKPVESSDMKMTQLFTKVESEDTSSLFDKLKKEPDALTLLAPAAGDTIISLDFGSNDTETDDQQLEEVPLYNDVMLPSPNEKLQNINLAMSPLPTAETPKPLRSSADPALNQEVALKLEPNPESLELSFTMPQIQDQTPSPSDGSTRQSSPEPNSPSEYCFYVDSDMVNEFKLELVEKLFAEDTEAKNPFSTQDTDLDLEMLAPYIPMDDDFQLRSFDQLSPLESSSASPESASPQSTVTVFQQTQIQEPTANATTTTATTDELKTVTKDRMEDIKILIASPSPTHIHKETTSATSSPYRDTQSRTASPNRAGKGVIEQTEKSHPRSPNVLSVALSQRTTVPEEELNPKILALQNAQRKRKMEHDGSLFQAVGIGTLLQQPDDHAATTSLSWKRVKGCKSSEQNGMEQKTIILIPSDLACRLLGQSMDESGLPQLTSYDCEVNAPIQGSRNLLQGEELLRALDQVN

CCC(=NOC/C=C/Cl)C1=C(O)CC(C2CCOCC2)CC1=O (stereo unspecified)
not listed: [16] | [17] | [18]
inactive: all other assays above

CCC(CC)Nc1c([N+](=O)[O-])cc(C)c(C)c1[N+](=O)[O-]
active: [3] 61.1 µM | [8] 50 µM | [16] 50 µM
not listed: [17] | [18]
inactive: all other assays above

COc1cc(OC)nc(Sc2cccc(Cl)c2C(=O)O)n1
not listed: [16] | [17] | [18]
inactive: all other assays above

O=c1ccc(=O)[nH][nH]1
not listed: [16] | [18]
inactive: all other assays above

CCOP(=S)(OCC)OC(Cl)C(Cl)(Cl)Cl (stereo unspecified)
not listed: [17] | [18]
inactive: all other assays above

O=C(O)c1cc(Oc2ccc(C(F)(F)F)cc2Cl)ccc1[N+](=O)[O-]
active: [2] 50 µM | [11] 12.6 µM
not listed: [3] | [16] | [18]
inactive: all other assays above

Cc1ccn2nc(S(=O)(=O)Nc3c(F)cccc3F)nc2n1
not listed: [14] | [16] | [17] | [18]
inactive: all other assays above

CN(C)[C@@H]1C(=O)C(C(N)=O)=C(O)[C@@]2(O)C(=O)C3=C(O)c4c(O)cccc4[C@@](C)(O)[C@H]3[C@H](O)[C@@H]12
inactive: [2] | HGF (gene 3082) | [3] | [4] | [18] | [5] | [6] | [7] | [8] | [9] | [10] | [11] | [12] | [17] | MYC, MYC (gene 4609) | [13] | [16] | [15]
active: [13] 5.76 µM

COP(=O)(OC)C(O)C(Cl)(Cl)Cl (stereo unspecified)
not listed: [1] | [16] | [18]
inactive: all other assays above

C=C(C)[C@H]1Cc2c(ccc3c2O[C@@H]2COc4cc(OC)c(OC)cc4[C@@H]2C3=O)O1
inactive: [6] | [14]
active: [1] 23.8 µM | [2] 1.7 µM | HGF (gene 3082) 22.8 µM | [3] 1.03 µM | [4] 2.14 µM | [5] 1.44 µM | [7] 16.6 µM | [8] 0.654 µM | [9] 17.8 µM | [10] 12.7 µM | [11] 2.16 µM | [12] 1.32 µM | MYC, MYC (gene 4609) 6.64 µM | [13] 14.3 µM | [15] 50 µM

CCOP(=S)(Oc1cnc(C(C)(C)C)nc1)OC(C)C (stereo unspecified)
active: [2] 14 µM | [3] 44.6 µM | [6] 25.1 µM | [10] 18.8 µM
not listed: [16] | [17] | [18]
inactive: all other assays above

CC(COc1ccc(Oc2ccccc2)cc1)Oc1ccccn1 (stereo unspecified)
active: [2] 12.6 µM | [3] 32.8 µM
not listed: [16] | [18]
inactive: all other assays above

C#CC(C)(C)NC(=O)c1cc(Cl)cc(Cl)c1
active: [3] 14.8 µM | [8] 11.8 µM
not listed: [6] | [16] | [17] | [18]
inactive: all other assays above

Cc1nn(-c2cc(NS(C)(=O)=O)c(Cl)cc2Cl)c(=O)n1C(F)F
not listed: [3] | [14] | [16] | [17]
inactive: all other assays above
